Bioassay records as filed in PubChem BioAssay.
The list is not random: actives were taken first. Their share in the collection is about 3.1%.
LGR2 inh: blocks bursicon-induced cAMP signaling via Drosophila LGR2; 380,000 compounds, 0.35% hits; HEK293 LGR2, CRE-luciferase, bursicon-stimulated, 4 h; inhibition, % at 9.99 µM; AID 720647;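 active = drop in luminescence signal, shown as inhibition above about 50% in the replicate tests, limit read from the data, passing the limit was not always enough; inconclusive = probably only some replicates passing the limit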;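 note: agonist challenge used bursicon conditioned medium at about half maximal strength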
PAX8 reporter: lowers PAX8-driven luciferase in RMG-I cells. RMG-I TPO-luciferase reporter, SteadyGlo, 24 h. inhibition, % at 12.6 µM. 360,000 compounds, 1.2% hits;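 active = mean replicate inhibition at least 60% with every replicate also reaching 60%; inconclusive = only one of the two criteria is met; inactive = mean below 60% and not all replicates reaching 60%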;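 note: luciferase light reporting Pax8 driven TPO promoter activity; plate controls were median of neutral control wells for no effect and mitoxantrone controls for full effect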
TWEAK-Fn14 inh: blocks TWEAK-Fn14 interaction in a reporter cell assay; 360,000 compounds, 2% hits; TWEAK-stimulated Fn14 reporter cells, luciferase luminescence, 8 h; inhibition, % at 10 µM; AID 1159606; in the data active = inhibition above about 50%
TROY NFkB inh: inhibitors of TROY-dependent NF-kB signaling | Q293 LMP1-TROYcd NF-kB luciferase reporter, 4 h | inhibition, % at 10 µM | 360,000 compounds, 0.98% hits | AID 1347056;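 active = compounds whose plate-normalised and pattern-corrected inhibition of the luciferase reporter signal at the single screening dose is 50% or more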
EWS-Fli block: blocks EWS/Fli oncoprotein-driven transcription; A673 NR0B1-luciferase reporter, viability-normalised; inhibition, % at 12.6 µM; 350,000 compounds, 0.67% hits; AID 651661;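 active = mean inhibition of at least 50% after viability correction, with every replicate also passing that limit; inconclusive = mean reaches 50% but only one of two replicates passes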;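 note: firefly luciferase signal divided by Alamar Blue viability fluorescence both relative to DMSO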
EBV LMP1 NFkB: reduces LMP1-driven NF-kappaB luciferase signal; LMP1-induced NF-kappaB luciferase reporter cells, luminescence; inhibition, % at 12.5 µM; 350,000 compounds, 0.69% hits; AID 504558; in the data active = inhibition above about 41%; inconclusive = no clear call, values can overlap the other calls;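 note: 0% = neutral control wells and 100% = reference inhibitor control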
DNA binding: DNA binding small molecules; shares compounds with EWS-Fli block; salmon sperm DNA acridine orange fluorescence polarization; AC35, µM (series often up to 68 µM), inactives show top-dose activity change, negative = DNA binding; 640 compounds, 2% hits;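 active = fitted curve reaches a 35% signal fall AC35 below twice the sample's top valid tested dose, actives reach about 48 µM in these data; inactive = the rest, including activity in the rising direction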;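 note: lower polarization ratio signals compound binding to DNA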
* = called active by the depositor; ? = inconclusive; . = no result shown.

SMILES	LGR2 inh	PAX8 reporter	TWEAK-Fn14 inh	TROY NFkB inh	EWS-Fli block	EBV LMP1 NFkB	DNA binding
O=C(O)c1ccccc1NS(=O)(=O)c1cccc2cccnc12	6	.	-14	0	.	-5	.
COc1ccc2c3c([nH]c2c1)[C@@H](CO)N(C(=O)Nc1ccc(F)cc1)CC31CCN(C(=O)Cc2ccccc2)CC1	-6	.	.	.	-3	.	.
Cc1oc2cc3oc(=O)c(CCC(=O)N4CCC(C(=O)O)(c5ccccc5)CC4)c(C)c3cc2c1C	3	.	-4	-10	1	.	.
C=C(C(=O)c1ccccc1)C(C(=C)C(=O)c1ccccc1)c1ccc(OC)cc1	.	117*	93*	6	78*	17	-11%
COc1cccc(-c2c(-c3cc(OC)cc(OC)c3)n(C)c3ccc(-c4cnc(OC)nc4)cc23)c1	7	42	-80	-12	29	-29	.
COc1cc(OC)cc(-c2cc3nc(C)c(CCC(=O)O)c(C)n3n2)c1	4	56	90*	58*	77*	53*	44µM*
Cc1ccc(S(=O)(=O)Nc2ccc3c(c2)C(=O)N([C@@H](C)CO)C[C@H](C)[C@@H](CN(C)Cc2ccc(C(F)(F)F)cc2)OCCCC[C@@H](C)O3)cc1	14	97*	.	.	55*	.	13%
CCCN1C(=O)/C(=C/c2nc3ccccc3c(=O)[nH]2)c2ccccc21	10	6	33	-3	84*	7	-1%
O=C(C[C@@H]1CC[C@H]2[C@@H](COC[C@@H](O)CN2C(=O)c2ccccn2)O1)NC1CCC1	15	.	.	.	.	.	.
O=C(O)c1ccc(N/N=C/c2ccc3c(c2)OCO3)cc1	101*	88*	102*	82*	85*	65*	9%
Nc1nc(Cl)nc2ccc(Br)cc12	-13	-60	75*	71*	-36	11	.
CC1=NN(c2ccccc2)C(=O)/C1=C\C=C\c1ccccc1	28	-16	94*	49	64*	.	7%
C[C@H](CO)N1C[C@H](C)[C@@H](CN(C)C(=O)NC2CCCCC2)Oc2ccc(NC(=O)CCCCCC(=O)Nc3ccccc3N)cc2C1=O	-2	-33	.	.	8	.	.
COc1ccc(Cl)cc1S(=O)(=O)Nc1ccc2c(c1)n(C)c(=O)n2C	-8	15	22	20	54*	-9	-16%
COc1ccc(-c2nc(C)ncc2-c2ccc(Cl)cc2)c(O)c1	-17	-2	-2	1	9	8	.
COc1ccc(/C=C/C(=O)c2cc(F)ccc2OC(=O)c2ccccc2OC)cc1OC	?	85*	77*	55*	59*	-7	-4%
CO[C@H]1CN(C)C(=O)c2ccc(NC(=O)Nc3ccccc3)cc2OC[C@H](C)N(C(=O)CC2CC2)C[C@H]1C	-20	.	.	.	-18	.	.
CCN1CCS/C1=C\C=C\C1=[N+](CC)CCS1	24	76*	31	30	53*	30	-1%
CN(C)Cc1cn(CC[C@@H]2CC[C@H](NS(=O)(=O)c3ccc(-c4ccccc4)cc3)[C@@H](CO)O2)nn1	-5	3	.	.	1	.	.
N#CC(C#N)=C1C=CC=CN1/C(=C\c1ccco1)C(=O)c1ccc(Cl)cc1	105*	.	97*	86*	86*	-30	3%
COc1ccc(/C=C/C(=O)c2ccc(C(=O)/C=C/c3ccc(OC)c(OC)c3)cc2)cc1OC	7	25	12	-5	62*	20	-23%
CCN1CCN(Cc2ccc(NC(=O)c3cc(NC(=O)c4cc(-c5ccc(OC)cc5)n[nH]4)cc(OC)c3)cc2C(F)(F)F)CC1	2	?	-97	-15	51*	-2	.
Cc1nn(CCc2nn[nH]n2)c2nc(-c3ccccc3)cc(C(F)(F)F)c12	.	11	-4	11	2	-13	.
CCCNC(=O)[C@@H]1[C@@H](CO)[C@@H]2Cn3c(ccc(-c4ccccc4)c3=O)[C@H]1N2C(=O)CC	5	.	.	.	55*	.	2%
CC(=O)Nc1cccc(-c2ccnc3c2CC(C)(C(=O)NCc2ccc(N(C)C)cc2)O3)c1 (stereo not drawn)	-2	35	-11	24	54*	.	-15%
Cc1nn(C)cc1NC(=O)C[C@H]1CC[C@@H]2[C@H](COc3ccc(NC(=O)Nc4cccc(Cl)c4)cc3C(=O)N2C)O1	-23	6	.	.	-4	.	.
CCCc1nc2ccc(NC(=O)c3cccs3)cc2c(=O)n1Cc1ccccc1Cl	9	-1	2	2	60*	6	-3%
